Compounds with a hit are over-represented: about 0.81% of the library has one in this group of screens.
TRHR enhancer-1 – allosteric enhancers of human TRH receptor | P34981 | TRHR cells, fluo-8 calcium fluorescence, EC20 TRH enhancement | enhancement, % at 2 µM | actives 0.66% (n = 360,000); in the data active means enhancement above about 30%; further: 0% is about no effect
Target sequence (P34981 whole entry, looked up): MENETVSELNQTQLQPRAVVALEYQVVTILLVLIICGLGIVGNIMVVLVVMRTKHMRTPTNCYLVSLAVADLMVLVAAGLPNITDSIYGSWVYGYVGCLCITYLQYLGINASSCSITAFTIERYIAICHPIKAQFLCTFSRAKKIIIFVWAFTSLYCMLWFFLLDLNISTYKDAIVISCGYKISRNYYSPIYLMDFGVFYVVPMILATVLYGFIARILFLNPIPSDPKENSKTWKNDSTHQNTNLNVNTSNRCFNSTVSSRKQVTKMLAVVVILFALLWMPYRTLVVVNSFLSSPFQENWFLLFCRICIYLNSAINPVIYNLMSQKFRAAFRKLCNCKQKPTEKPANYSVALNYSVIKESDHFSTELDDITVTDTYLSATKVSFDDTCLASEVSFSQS
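Enhancer read-out: after compound pinning and an initial kinetic agonist-mode read, an EC20 of TRH (10 nM final) was injected and fluo-8 calcium signal (Ex 480/Em 530) followed at 1 s/cycle for 100 cycles in TRHR-expressing cells.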
TRPML1 ag – activates the human TRPML1 channel; actives 0.12% (n = 410,000); Q9GZU1; AID 624414; activation, % (no concentration beside the values); TRPML1-expressing cells, Ca2+ dye fluorescence, FDSS; in the data active means activation above about 50%; inconclusive means mostly about 30% to 49%; further: 0% is about no effect
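Tet-induced TRPML1-DL cells, 1,500 per well, cultured overnight, were loaded with a no-wash Ca2+ dye for 45–90 min. Calcium fluorescence was recorded on the FDSS for 110 s after compound addition, before the EC80 agonist (4 uM 54-4) was added.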
TRPML1 blocker – inhibitors of human TRPML1 channel; activity change, negative = inhibition, % (no concentration beside the values); TRPML1-inducible cells, Ca2+ dye fluorescence, FDSS; hits give low values; inhibition of EC80 agonist-evoked calcium signal; AID 624415; actives 0.02% (n = 390,000); in the data active means activity change below about -50%; inconclusive means between about -30% and that limit;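 further: stimulus is agonist 54-4 at its EC80 concentration; on the % scale 0 is the no-effect control and ±100 the full control effect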
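TRPML1-DL cells, Tet-induced overnight (~16 h, 37 °C) at 1,500 cells/well, were loaded with Ca8 no-wash dye plus quencher for 45-90 min at room temperature. Compounds were pinned during FDSS kinetic reading; agonist 54-4 at EC80 (4 uM final) then added.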
TRHR agonist-1 – activates the human TRH receptor. TRHR cells, calcium flux fluo-8, FDSS agonist mode. activation, % at 2 µM. P34981. AID 493084. actives 0.18% (n = 360,000); in the data active means activation above about 30%; further: 0% is about no effect
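Steps: seed TRHR cells overnight; add fluo-8 no-wash Ca dye, RT 30 min–1.5 h; record 10 s baseline; pin-transfer compounds; monitor fluorescence 1 cycle/s for the agonist window. Calcium increases flag candidate agonists.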
TRHR enhancer-2 – confirmation of human TRH receptor allosteric enhancers | activity change, negative = inhibition, % at 46.1 µM | 970 tested, under 10 active | TRH receptor cell assay, enhancer confirmation qHTS | shares compounds with TRHR enhancer-1 | AID 493076;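 further: compound effect scored on response to added TRH at EC20 of 10 nM; 0% is about no effect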
TRHR agonist-2 – confirmation of human TRH receptor agonists; TRHR-expressing cells, agonist activation read-out; actives 8% (n = 970); shares compounds with TRHR enhancer-1; Potency, µM (top dose mostly 46.1 µM), for the others: at the highest dose activation, most hits filed as activators; further: potency means the concentration at half of the fitted maximal effect; 0% is about no effect; nearly all actives have a fitted effect of over 75% in size
Numbers without * were called inactive; ? = inconclusive; . = no result given; ! = not confirmed by another sample. Unless noted, the call rests on the fitted dose curve; in most records, active means well fitted curve in the direction sought with a large enough effect; inconclusive means small, poorly fitted or top-dose-only effect, or another doubt; inactive means no such curve, though single readings can be large; an effect the other way counts as inactive or inconclusive.

SMILES | TRHR enhancer-1 | TRPML1 ag | TRPML1 blocker | TRHR agonist-1 | TRHR enhancer-2 | TRHR agonist-2
COc1cccc(-c2cc(C(=O)Nc3ccc(OC)c(OC)c3)no2)c1 | 2 | 0 | 7 | 27 | 1 | 2%
CN(C)Cc1c(O)ccc2c1O/C(=C\C=C\c1ccccc1)C2=O | -3 | . | . | 28 | -3 | 18µM*
O=C(NCc1ccc(F)cc1)c1ccc(N2CCOCC2)c([N+](=O)[O-])c1 | 3 | 2 | 16 | 0 | . | .
COc1ccc(/C=C2\C=Cc3ccccc32)cc1OC | . | 1 | . | . | . | .
CCc1nnc(NC(=O)CCC(=O)N2CCN(Cc3cc(Cl)ccc3OC)CC2)s1 | 64* | 2 | 20 | 0 | 0 | 2%
COCCCNC1=C(Cl)C(=O)c2ccccc2C1=O | 6 | 1 | 38 | -1 | . | .
CN1C(=O)c2cccc3c(N(C)C)ccc(c23)C1=O | 8 | 21 | -11 | 44* | 7 | 16µM*
CNc1nc(-c2ccccc2)c(-c2ccccc2)s1 | . | -1 | . | . | . | .
COc1cc(OC)c(-c2nc3cnccc3n2C)cc1OC | 18 | 0 | -11 | 0 | . | .
CCC(Sc1nc2ncccc2[nH]1)C(=O)NCCc1ccccc1 (stereo not given) | 2 | 0 | 2 | 60* | -13 | 2%
CC(C)c1ccccc1N=C1SCCN1C1CCS(=O)(=O)C1 (stereo not given) | 70* | -1 | 0 | 0 | 1 | ?
COc1ccccc1NC(=O)Cn1nnc(-c2ccccc2NS(=O)(=O)c2ccccc2)n1 | 0 | 2 | 4 | 0 | . | .
CCOc1ccc(Nc2ccc(N3C(=O)CCC3=O)cc2[N+](=O)[O-])cc1 | 48* | 3 | 14 | 0 | -10 | 5%
O=C(COc1ccc(F)cc1Br)Nc1ccccc1N1CCCC1 | . | 0 | -2 | . | . | .
COc1ccc(C2/C(=C(\O)c3ccc4c(c3)OCCO4)C(=O)C(=O)N2c2nc(C)c(C(C)=O)s2)cc1 (stereo not given) | 41* | 0 | -10 | 0 | 2 | 2%
COc1cccc(C(=O)C2CCCN(C(=O)CCc3scnc3C)C2)c1 (stereo not given) | -10 | 0 | -4 | 1 | . | .
CCOC(=O)c1c(NC(=O)Cn2c(C)nc3ccccc32)sc2c1CCC2 | 60* | 1 | -5 | -1 | -5 | 6%
CN1CCCN(C(=O)CC(c2ccccc2)c2ccccc2)CC1 | -1 | 2 | 80 | -1 | . | .
COCCNC(=O)c1cc2c(=O)n3cccc(C)c3nc2n1C | 41* | -1 | -3 | 0 | ? | -1%
Cn1cc(/C=C/c2ccnc3ccccc23)c2ccccc21 | . | 11 | . | . | . | .
Oc1ccc(N2CCN(C(c3ccc(Cl)cc3)c3nnnn3Cc3ccc(F)cc3)CC2)cc1 (stereo not given) | . | 0 | . | . | . | .
COc1ccccc1NC(=O)CC1COc2ccccc2O1 (stereo not given) | 47* | -2 | -1 | 0 | 5 | 1%
O=C(N/N=C/c1c(O)ccc2ccccc12)c1ccc(CO)nc1 | 1 | 2 | 14 | 32* | 4 | ?
COc1cc(OC)c(OC)cc1/C=c1\[nH]c(=O)/c(=C/c2cc(OC)c(OC)cc2OC)[nH]c1=O | . | 0 | . | . | . | .
CCC(=O)NC1=C(NC(C)c2ccccc2)C(=O)c2ccccc2C1=O (stereo not given) | 50* | 0 | 11 | 0 | -5 | 2%
SMILES | TRHR enhancer-1 | TRPML1 ag | TRPML1 blocker | TRHR agonist-1 | TRHR enhancer-2 | TRHR agonist-2
Cc1c(C2(O)C(=O)Nc3ccc(F)cc32)c(=O)n(-c2ccccc2)n1C (stereo not given) | 50* | -1 | -3 | 0 | 0 | -1%
Cc1cc2c(s1)c1cnn(Cc3ccc(OC(F)F)cc3)c(=O)c1n2C | 1 | . | . | 0 | . | .
Cc1ccc(-c2oc3ccccc3c(=O)c2O)cc1 | -11 | 1 | 43 | 6 | . | .
COc1ccc(-c2cc(C(=O)Nc3cc(C)nn3-c3ccccc3)no2)cc1OC | 57*! | -1 | 1 | 0 | -7 | 2%
O=C(C[n+]1ccccc1Br)c1ccc(I)cc1 | . | -1 | . | . | . | .
CCN(CC)c1nc(NC2CCN(C)CC2)c2cc(OC)c(OC)cc2n1 | . | 0 | . | . | . | .
O=C(c1ccc(F)cc1)C1CCN(C(=O)Nc2ccccc2Cl)CC1 | 50* | 0 | 1 | 0 | -2 | 1%

Bioassay records from PubChem BioAssay.
